Out of some 16,000 compounds screened, about 4,000 (25%) were called active. About 26% were inconclusive and are not listed. Not all results are given here. Unmarked numbers belong to inactive results. Calls come from the whole dose curve; as a rule, active = well fitted curve in the direction sought with a large enough effect; inconclusive = small, poorly fitted or top-dose-only effect, or effect the other way; inactive = no such curve, though single readings can be large or run the other way. Peptide text beside a SMILES is read from it.
% is set by controls: 0 for no effect and ±100 for the full control effect.

Cytochrome P450 2C9 (Homo sapiens), sequence (P11712 whole entry, looked up): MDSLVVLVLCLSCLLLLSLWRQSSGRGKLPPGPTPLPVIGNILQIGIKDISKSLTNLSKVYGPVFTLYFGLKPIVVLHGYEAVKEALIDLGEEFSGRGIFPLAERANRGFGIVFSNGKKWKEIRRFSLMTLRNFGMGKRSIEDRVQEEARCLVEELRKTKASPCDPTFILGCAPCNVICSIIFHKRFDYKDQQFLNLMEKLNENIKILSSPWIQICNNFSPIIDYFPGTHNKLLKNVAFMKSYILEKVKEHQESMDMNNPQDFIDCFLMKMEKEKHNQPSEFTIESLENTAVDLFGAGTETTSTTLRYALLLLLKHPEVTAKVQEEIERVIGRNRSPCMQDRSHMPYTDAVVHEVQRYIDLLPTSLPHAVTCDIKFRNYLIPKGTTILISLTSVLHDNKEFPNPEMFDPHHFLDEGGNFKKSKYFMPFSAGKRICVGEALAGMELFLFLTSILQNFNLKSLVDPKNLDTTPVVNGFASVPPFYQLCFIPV

The test addresses Cytochrome P450 2C9 (Homo sapiens) (UniProt P11712). Briefly: Cytochrome panel assay with activity outcomes. To be noted: recombinant CYP, pro-luciferin dealkylation, luminescence, p450-cyp2c9; series mostly up to 57.1 µM.
Turning to `O=C(Nc1ccccc1)N1CC2(CCN(C(=O)c3cnccn3)CC2)C1`, the AC50 – broadly, the midpoint of the concentration-response curve, whichever way the signal moves – was “inactive”.
The same measure, in the same setting: for `CC(CP(=O)(O)O)NC(=O)Cc1ccccc1` (stereo unspecified) the value was “inactive”.
Turning to `C1CCC(C(C[C@@H]2CCCCN2)C2CCCCC2)CC1`, the activity, negative = inhibition is 6.08% [at 25.6 µM].
As to `CCOC(=O)c1cc(C#N)c(Oc2ccccc2OC)nc1-c1ccccc1`, the AC50 was 7.08 µM (active).
Take `O=C1c2cccc3cccc(c23)C(=O)N1CC1CCN(CC(O)COc2ccc3ccccc3c2)CC1` (stereo unspecified): the AC50 is 0.891 µM (active).
The same measure, in the same setting: the figure for `O=C(c1cc(-c2ccc(Cl)cc2Cl)on1)N1CCN(C(=O)c2ccco2)CC1` is 7.08 µM (active).
As for `c1cc(CNCCCN2CCOCC2)ccn1`, the AC50 result is “inactive”.
Take `CCCCCCN(CCCCCC)C(=O)Cc1c(-c2ccc(Cl)cc2)[nH]c2ccc(Cl)cc12`: the AC50 entry was “inactive”.
`CNc1ncncc1-c1ccccc1C(F)(F)F`: the activity, negative = inhibition was 4.51% [at 2.29 µM].
As for `Cc1cc(OC(=O)c2ccc(Cl)cc2)cc(=O)n1C`, the AC50 is 25.1 µM (active).
Same read-out and setting: the entry for `CC(C)(C)Cn1nc(-c2ccc(Cl)cc2)c2c(N)ncnc21` is “inactive”.
Take `Cc1cc(NC(=O)CN2C(=O)NC(C)(c3ccc(OC(F)F)cc3)C2=O)no1` (stereo unspecified): the AC50 entry is “inactive”.
On the same count and under the same terms, for `O=C(c1ccccc1)c1ccc2n1CC[C@H]2C(=O)O` the value was “inactive”.
For `Cc1ccc(N(C(C)C(=O)Nc2cc(Cl)ccc2Oc2ccccc2)S(C)(=O)=O)cc1` (stereo unspecified), the AC50 was 6.31 µM (active).
`CCNc1ncc2nc(-c3cc(F)cc(F)c3)c(=O)n(CCOC)c2n1`: the AC50 entry was “inactive”.
Still for that read-out and setting: the figure for `CN(CCc1ccc(Cl)c(Cl)c1)C[C@@H](O)COc1ccc(NS(C)(=O)=O)cc1` is 2.51 µM (active).
Same read-out and setting: for `N[C@H](C(=O)O)[C@@H]1C[C@@H]1C(=O)O` the value was “inactive”; for `Cc1ccc(-n2c(O)cnc2Nc2nc(C)cc(C)n2)cc1`, “inactive”.
On the same count and under the same terms, for `O=c1c(-c2ccc(O)cc2)coc2cc(O)cc(O)c12` the value was “inactive”.
Regarding `CN(Cc1ccco1)c1cc(-c2ccccc2C(F)(F)F)ncn1`, the activity, negative = inhibition was 9.45% [at 2.29 µM].
Take `CC1Cc2ccccc2N1C(=O)Cn1c(=O)cc(O)c2ccccc21` (stereo unspecified): the AC50 was 14.1 µM (active).
The same measure, in the same setting: for `COC(=O)[C@@]1(Cc2ccccc2)[C@H]2c3cc(C(=O)N4CCCC4)n(CC4CC4)c3C[C@H]2CN1C(=O)c1ccccc1` the value was 1 µM (active); for `CCOC(=O)CSc1nnc(CNC(=O)c2ccc(OC)cc2)n1C1CCCCC1`, “inactive”.
Take `COc1ccccc1CNc1ccnc(-c2ccccc2Cl)n1`: the activity, negative = inhibition is -21.6% [at 2.29 µM].
As to `CNc1ccnc(-c2ccccc2OC)n1`, the activity, negative = inhibition is -17.5% [at 2.29 µM].
For `O=c1c(-c2ccccc2)nc2cnc(N3CCOCC3)nc2n1-c1ccccc1`, the AC50 entry is “inactive”.
For the compound `COc1cccc(N(C(=O)Cn2nnc(-c3ccc(C)cc3)n2)C(C(=O)NC(C)(C)C)c2c[nH]c3ccccc23)c1` (stereo unspecified), the AC50 is 5.01 µM (active).
For `C/C(CCN1CCCc2nc(C)c(C)cc21)=N\O[C@@H](C)c1cn([C@H](CO)Cc2ccccc2)nn1`, the activity, negative = inhibition is -12.1% [at 11.4 µM].
Still for that read-out and setting: the figure for `CC(C)=C[C@H]1[C@@H](C(=O)Oc2ccccc2C(C)C)C1(C)C` is -15.1% [at 11.4 µM]; for `COc1ccccc1-c1cc(NCc2cnc(C)cn2)ncn1` it is 9.42% [at 2.29 µM].
Consider `CCc1cc(Cl)c(OC)c(C(=O)NC[C@@H]2CCCN2CC)c1O`, for which the activity, negative = inhibition is 0.663% [at 25.6 µM].
For the compound `S=C(S)N1CCCC1`, the AC50 is 2 µM (active).
Regarding `CCCc1ncc(C[n+]2ccccc2C)c(N)n1`, the AC50 result is “inactive”.
On the same count and under the same terms, the figure for `CCOC(=O)C1CN(S(=O)(=O)c2cccc(C(F)(F)F)c2)c2cc(CC(=O)OC)ccc2O1` (stereo unspecified) is 6.31 µM (active); for `COC(=O)C(NC(=O)c1ccccc1)=C1C=C(C)OC(C)=C1` it is “inactive”.
For the compound `COc1ccc2cc(C#N)c(SCC(=O)NNC(=O)Cc3ccccc3)nc2c1`, the AC50 result is “inactive”.
For the compound `CCN(CC(=O)Nc1ccc([N+](=O)[O-])cc1OC)c1ccccc1`, the AC50 was 2.82 µM (active).
For the compound `Nc1cc(N)nc(SCC(=O)c2ccccc2)n1`, the AC50 result was “inactive”.
In the case of `Cc1nc(Oc2ccc(Cl)cc2)c2oc3ccccc3c2n1`, the AC50 result was “inactive”.
In the case of `Clc1ccccc1-c1cc(NCCN2CCOCC2)ncn1`, the activity, negative = inhibition was 16.8% [at 2.29 µM].
For the compound `NCCSCCC(=O)O`, the activity, negative = inhibition is -9.49% [at 11.4 µM].
For `O=C(NC12CC3CC(CC(C3)C1)C2)N1CCN(c2nc(-c3ccccc3)cs2)CC1`, the AC50 was 12.6 µM (active).
For `O=C(O)C1CCN(c2ncccn2)CC1`, the AC50 entry was “inactive”.
Still for that read-out and setting: for `CN(C)C(=O)CCc1nc(-c2ccc(C(C)(C)C)cc2)no1` the value was “inactive”; for `CCc1ccc(NC(=O)c2cc(C(C)C)on2)cc1`, “inactive”; for `O=C(CCC(=O)OCc1ccc(C(=O)Oc2ccccc2)cc1)Nc1cccc2ccccc12`, 15.8 µM (active).
Regarding `CCOC(=O)N/N=C1/C[C@@H](O)[C@@H](O)[C@@H]2[C@@H]3C(=O)N(Cc4ccccc4)C(=O)[C@H]3CC[C@H]12`, the activity, negative = inhibition is -12.9% [at 11.4 µM].
The same measure, in the same setting: for `NC(N)=NC(N)=Nc1ccc(S(=O)(=O)O)cc1` the value was 21.1% [at 11.4 µM].
Turning to `CC(=O)N1N=C(c2cccc([N+](=O)[O-])c2)OC1c1ccccc1Cl` (stereo unspecified), the AC50 is 0.891 µM (active).
Same read-out and setting: for `O=C(COC(=O)c1cccnc1Nc1cccc(C(F)(F)F)c1)NCc1ccc2c(c1)OCO2` the value was 3.55 µM (active); for `CC1(C)Cc2c(sc3nc(-c4ccccc4)n(N)c(=O)c23)CO1`, 12.6 µM (active); for `CCSc1nnc2n(N)c(=O)c3ccccc3n12`, “inactive”.
Still for that read-out and setting: the entry for `O=c1[nH]c2cc(Br)cnc2nc1/C=C(\O)c1ccc(F)cc1` is “inactive”.
On the same count and under the same terms, the entry for `Cn1c(CN2CCCCC2)nc2cc(NC(=O)c3ccc(Cl)cc3)ccc21` is “inactive”; for `CCn1c(C)c(/C=N/Nc2nc3ccccc3s2)c2ccccc21` it is “inactive”; for `Cc1nc2ccccn2c1C(=O)CSc1ccccc1Cl` it is 11.2 µM (active).
Consider `CCCNC(=O)OC[C@@H]1O[C@H](CCO/N=C(\C)CCN2CCc3nc(-c4ccccc4)c(-c4ccccc4)cc3C2)C=C[C@@H]1Oc1ccc(OC)cc1`, for which the AC50 was 2 µM (active).
On the same count and under the same terms, the entry for `Cc1cc(C)n2c(SCC(=O)N(C)C3CCS(=O)(=O)C3)nnc2n1` (stereo unspecified) is “inactive”.
Regarding `Cc1ccc(Cc2cnc(NC(=O)c3cccs3)s2)cc1`, the AC50 is 8.91 µM (active).
On the same count and under the same terms, for `COCc1nc2c([nH]1)c(=O)n(C)c(=O)n2CC(C)C` the value was “inactive”; for `O=C(O)COc1ccc(OCCNC[C@@H](O)COc2ccccc2)cc1`, “inactive”.
In the case of `Cc1cccn2c(/C=N/OCc3cccc(F)c3)c(-c3ccc(Cl)cc3)nc12`, the AC50 was 6.31 µM (active).
Turning to `CC1CCN(CC[C@@H]2CCCN2S(=O)(=O)c2cccc(O)c2)CC1`, the AC50 result is “inactive”.
For `CCC/C=C(\CCC)C(NC(=O)c1cccs1)c1ccc(C(=O)OC)cc1` (stereo unspecified), the AC50 is 2 µM (active).
On the same count and under the same terms, the figure for `CCOC(=O)c1[nH]c2cc(OC)c(OC)cc2c1NC(=O)c1nonc1C` is 0.708 µM (active).
`CN1CCN(CCCNC(=O)c2ccc(CSCc3cccc(Cl)c3)o2)CC1`: the AC50 result was “inactive”.
Still for that read-out and setting: for `NC(=NCCC[C@H](N)C(=O)O)NO` the value was “inactive”; for `CC(C)(C)c1cc(/C=C(\C#N)C(N)=S)cc(C(C)(C)C)c1O`, 0.1 µM (active).
With `CCN(CC)C(=O)CSc1nnc(CNc2ccc(F)cc2)o1`, the AC50 result is “inactive”.
For the compound `CN1CCN(CCCNC(=O)C2CCN(c3nnc(-n4cccc4)s3)CC2)CC1`, the AC50 result is “inactive”.
Same read-out and setting: the figure for `COC(=O)c1ccccc1N/C=C1\CCc2c(c(C)nn2-c2ccccn2)C1=O` is 14.1 µM (active).
As for `O=C(c1csnn1)N1CCC2(CC1)CN(c1ccncc1)C2`, the AC50 was 2.51 µM (active).
For the compound `O=C1C(SCCO)=C(SCCO)C(=O)c2ccccc21`, the AC50 is 5.01 µM (active).
Take `CN(C)c1ncc2ncc(=O)n(C)c2n1`: the AC50 result was “inactive”.
As to `Cn1c(=O)c2[nH]c(COCc3nc4c([nH]3)c(=O)n(C)c(=O)n4C)nc2n(C)c1=O`, the activity, negative = inhibition is 7.37% [at 11.4 µM].
Same read-out and setting: the figure for `Cc1c(C(=O)O)nc(/C=C\C(=O)O)[nH]c1=O` is -11.9% [at 11.4 µM].
For the compound `COc1ccccc1CNc1ncnc2ccc(-c3cccnc3)cc12`, the activity, negative = inhibition is 6.62% [at 2.29 µM].
On to `Cc1cccc(C)c1NC(=O)Nc1ccc(S(N)(=O)=O)cc1`, for which the activity, negative = inhibition is -4.33% [at 11.4 µM].
On to `CCOC(=O)c1sc(=N)n(-c2ccc(OC)cc2)c1C`, for which the AC50 was 3.16 µM (active).
As for `O=C(O)CN(CCN(CC(=O)O)CC(=O)O)CC(=O)O.[Mn]`, the activity, negative = inhibition is -0.525% [at 11.4 µM].
Consider `CCC(C)NC(=O)C1CCCN(C(=O)NC2CCCCC2)C1` (stereo unspecified), for which the AC50 is 20 µM (active).
On to `CC(=O)N[C@@H](CC(=O)O)C(=O)N[C@@H](CCC(=O)O)C(=O)O` (Ac-Asp-Glu-OH), for which the AC50 entry is “inactive”.
As for `CN(C)C(=O)c1ccc(-c2cncnc2NC2CCNCC2)cc1`, the activity, negative = inhibition was 15.8% [at 2.29 µM].
For `Cc1ccc(OCC(=O)NNC(=O)c2cc3ccccc3o2)cc1`, the AC50 entry is “inactive”.
Take `COc1ccc(NC(=O)N2CCC3(CC2)CCN(C(=O)c2cccn2C)CC3)cc1`: the AC50 entry was “inactive”.
In the case of `COc1ccc(O[C@H]2C=C[C@@H](c3ccccc3)O[C@H]2COC(=O)CC/C(C)=N/O[C@@H]2O[C@H](COC(C)=O)[C@H](OC(C)=O)[C@H](OC(C)=O)[C@H]2OC(C)=O)cc1`, the activity, negative = inhibition is -25.6% [at 11.4 µM].
Same read-out and setting: for `CC(C)(S)[C@H](N)C(=O)O` the value was 3.44% [at 11.4 µM].
As to `O=C(O)c1ccc(S(=O)(=O)N=Nc2c(O)[nH]c3ccccc23)cc1`, the activity, negative = inhibition is 3.79% [at 11.4 µM].
For `CNCCC=C1c2ccccc2C=Cc2ccccc21`, the activity, negative = inhibition was 15.2% [at 25.6 µM].
Still for that read-out and setting: for `COc1ccccc1-c1cncnc1Nc1ccc(F)cc1` the value was -21.5% [at 2.29 µM].
As for `N[C@@](CC(=O)O)(Cc1ccccc1)C(=O)O`, the activity, negative = inhibition is -1.82% [at 11.4 µM].

Source of the values: PubChem BioAssay AID1851 (National Center for Advancing Translational Sciences (NCATS), 2009).
